GLP1R cytotox: qHTS of GLP-1 Receptor Inverse Agonists: Cytotox Screen; HEK293 cAMP-luciferase reporter cells, luminescence, 24 h; Potency, µM (top dose mostly 38.3 µM), for inactives: top-dose activity change, negative = inhibition, actives largely listed as inhibitors; 410,000 compounds, 0.13% hits; AID 624418, 2012;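 further: loss of luciferase light is scored as toxicity; potency means the concentration at half of the fitted maximal effect; on the % scale 0 is the no-effect control and ±100 the full control effect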
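MLSMR compounds, 24 hr on cells at 37 deg C/5% CO2; luminescence after luciferase reagent (12 min RT). Inhibition counted as the undesired cytotoxic outcome.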
GLP-1R inv ag: qHTS of GLP-1 Receptor Inverse Agonists (Inhibition Mode). AID 624417, 2012. Glucagon-like peptide 1 receptor (Homo sapiens), P43220. HEK293 GLP-1R CRE-luciferase, luminescence, 24 h; GLP-1R form is constitutively active. Potency, µM (highest dose often 38.3 µM), for inactives: at the highest dose activity change, negative = inhibition, usual class: inhibitors. 410,000 compounds, 1.6% hits; further: potency means the concentration at half of the fitted maximal effect; on the % scale 0 is the no-effect control and ±100 the full control effect; nearly all actives have a fitted effect of over 55% in size
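GLP-1R inverse agonism mode: basal reporter luminescence in engineered HEK293 cells measured after one day of compound exposure at 37 deg C, with a 12 min room-temperature detection step.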
LDHA block: qHTS assay for inhibitors of human lactate dehydrogenase; AID 1347041, 2019; L-lactate dehydrogenase A chain (Homo sapiens), P00338; purified LDHA, NADH/diaphorase-resazurin fluorescence; active compounds read low; 480,000 compounds, 0.15% hits; activity change, % (values are at about 110 or 230 µM); in the data active means activity change below about -30%; inconclusive means mostly about -25% to -30%;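 further: plate controls were DMSO wells for no effect and wells without enzyme for full effect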
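Enzyme activity of human lactate dehydrogenase 5 (2 nM; 0.06 mM NADH, 0.2 mM pyruvate, 5 min, RT) is measured via a resazurin/diaphorase fluorescence readout of residual NADH.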
GLP1R ag: qHTS of GLP-1 Receptor Agonists; Glucagon-like peptide 1 receptor (Homo sapiens), P43220; HEK293 GLP-1R CRE-luciferase, luminescence, 4-6 h; cells express a hypersensitive GLP-1R form; 380,000 compounds, 0.007% hits; Potency, µM (top dose mostly 45.6 µM), without a hit: top-dose activation, usual class: activators; further: potency means the concentration at half of the fitted maximal effect; % of control where 0% means no effect
PTHR1 agonist: qHTS for PTHR1 Agonists: Primary Screen; Potency, µM (highest dose often 115 µM), for the others: top-dose activation, usual class: activators; AID 743266, 2014; HEK293 GP2 PTHR1 cells, GloSensor cAMP luminescence, 1 h; 410,000 compounds, 0.075% hits; Parathyroid hormone/parathyroid hormone-related peptide receptor (Homo sapiens), Q03431; further: potency means the concentration at half of the fitted maximal effect; nearly all actives have a fitted effect of over 55% in size
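HEK-293-derived GP2 cells expressing PTHR1 and a GloSensor cAMP reporter, 3,000/well, plated overnight, given luciferin plus IBMX (each 0.5 mM as added) for 1 h at 37 °C, then compound for 1 h at 37 °C. Luminescence was read after 15 min at room temperature.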
mIDH1 inhibitor: qHTS for Inhibitors of mutant isocitrate dehydrogenase 1 (IDH1): qHTS; Isocitrate dehydrogenase [NADP] cytoplasmic (Homo sapiens), O75874; 390,000 compounds, 0.093% hits; IDH1-R132H enzyme, NADPH consumption, diaphorase/resazurin fluorescence; Potency, µM (top dose mostly 76.6 µM), for inactives: top-dose activity change, negative = inhibition, usual class: inhibitors; further: potency means the concentration at half of the fitted maximal effect; on the % scale 0 is the no-effect control and ±100 the full control effect; nearly all actives have a fitted effect of over 65% in size
Target sequence (O75874 whole entry R132H, stated change not applied): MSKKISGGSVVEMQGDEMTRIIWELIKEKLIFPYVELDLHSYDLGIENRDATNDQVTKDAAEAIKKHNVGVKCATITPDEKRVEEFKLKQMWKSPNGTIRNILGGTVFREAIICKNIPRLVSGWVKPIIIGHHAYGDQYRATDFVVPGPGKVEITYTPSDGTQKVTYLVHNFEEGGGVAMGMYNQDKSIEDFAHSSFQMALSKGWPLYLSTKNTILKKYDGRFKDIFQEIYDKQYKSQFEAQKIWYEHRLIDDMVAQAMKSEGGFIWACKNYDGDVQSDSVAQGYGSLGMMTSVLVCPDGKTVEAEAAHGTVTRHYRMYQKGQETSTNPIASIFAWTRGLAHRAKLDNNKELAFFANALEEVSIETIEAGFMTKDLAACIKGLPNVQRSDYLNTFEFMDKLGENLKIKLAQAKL
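IDH1-R132H (0.5 ug/mL dispensed) in pH 7.5 Tris buffer was preincubated 30 min with compound, then given a substrate mix of 0.016 mM NADPH and 2 mM alpha-KG for 80 min at room temperature; remaining NADPH was read by diaphorase/resazurin fluorescence.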
Resorufin autofl: qHTS for Inhibitors of mutant isocitrate dehydrogenase 1 (IDH1): Cherrypicks Autofluorescence Interference; shares compounds with mIDH1 inhibitor; Resorufin detection reagent fluorescence interference, cell-free; inhibition of signal, % at 51.2 µM; 750 tested, under 10 active; AID 623980, 2012;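 further: 0% = wells with normal resorufin and full inhibition = wells lacking resorufin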
IDH1 WT: qHTS for Inhibitors of mutant isocitrate dehydrogenase 1 (IDH1): Cherrypicks in WT IDH1. shares compounds with mIDH1 inhibitor. WT IDH1 enzyme, NADPH diaphorase/resazurin fluorescence. Potency, µM (titrated, usually from 115 µM), without a hit: top-dose activity change, negative = inhibition, actives largely listed as inhibitors. 750 compounds, 9% hits;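 further: potency means the concentration at half of the fitted maximal effect; 0% = full WT IDH1 enzyme control and full inhibition = no enzyme wells; nearly all actives have a fitted effect of over 55% in size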
Target sequence (O75874 whole entry, looked up): as the sequence (O75874 whole entry R132H, stated change not applied) above, with H132R counted along it
IDH1 R132H conf: qHTS for Inhibitors of mutant isocitrate dehydrogenase 1 (IDH1): Confirmation of Cherrypicks; IDH1 R132H enzyme, NADPH diaphorase/resazurin fluorescence; AID 624002, 2012; 750 compounds, 83% hits; Potency, µM (top dose mostly 76.6 µM), inactives show at the highest dose activity change, negative = inhibition, usual class: inhibitors; shares compounds with mIDH1 inhibitor; further: potency means the concentration at half of the fitted maximal effect; nearly all actives have a fitted effect of over 50% in size
* hit, by the source's call; i = inactive; ? = inconclusive; · = no result shown; [ ] = dose if it differs, or a comment. Most compounds without a hit are left out; they make up all but 1.7% or so of the library. Unless noted, the call rests on the fitted dose curve; in most records, active means well fitted curve in the direction sought with a large enough effect; inconclusive means small, poorly fitted or top-dose-only effect, or another doubt; inactive means no such curve, though single readings can be large; an effect the other way counts as inactive or inconclusive.

SMILES	GLP1R cytotox	GLP-1R inv ag	LDHA block	GLP1R ag	PTHR1 agonist	mIDH1 inhibitor	Resorufin autofl	IDH1 WT	IDH1 R132H conf
C=CCc1cc(C=O)cc(OCC)c1OCc1ccc(Cl)cc1	-6%	?	-2	-4%	-21%	2%	·	·	·
O=C(NC1CCCCC1)C(c1ccco1)N(C(=O)c1csnn1)c1cccc(Cl)c1 (stereo unspecified)	7%	?	-2	-2%	i	?	0	-2%	28µM*
O=C(Nc1nnc(SCc2ccc(F)cc2)s1)c1ccc2ncsc2c1	4%	23%	-2	-2%	-23%	52µM*	-2	-16%	50µM*
COc1cc(-c2cc(C(=O)Nc3ccc(S(N)(=O)=O)cc3)c3ccccc3n2)cc(OC)c1OC	-26%	?	-10	19%	i	?	-1	1%	?
O=C1NC[C@H](Cc2ccccc2)N(C[C@H]2CCCN2C[C@H](Cc2ccccc2)N2C[C@H](Cc3ccccc3)N(CCc3ccccc3)C(=O)C2=O)C1=O	?	?	0	-3%	-80%	?	0	1%	28µM*
CCc1ccc2c(c1)C(NC(C)=O)C(=O)N2CCN1CCOCC1 (stereo unspecified)	-17%	1%	1	0%	i	46µM*	-1	?	25µM*
CCOC(=O)c1ccc(N2C(=O)c3n[nH]c(C)c3C2c2cccc(Br)c2)cc1 (stereo unspecified)	?	?	-5	·	?	?	-7	-1%	25µM*
Cc1cccc(-c2c3c(=O)n(C)c(=O)n(C)c3cn2-c2ccccc2O)c1	-6%	26%	-3	12%	-3%[57.5 µM]	5%	·	·	·
CN1CC=C2C(C#N)=C(N)C(C#N)(C#N)C(c3ccsc3)C2C1 (stereo unspecified)	65%	-21%	8	-1%	i	?	1	-13%	?
O=C(NC1CCCCC1)C(c1ccc(Cl)cc1)N(C(=O)c1cnccn1)c1ccc2c(c1)OCO2 (stereo unspecified)	-8%	-8%	1	0%	i	?	-7	-11%	?
COc1cccc(Cn2c(=O)n(-c3cccc(Cl)c3C)c(=O)c3c4c(sc32)CN(C(C)=O)CC4)c1	-13%	12%	-1	·	-8%	35µM*	1	20µM*	25µM*
COc1cc2cnc(-c3ccccc3)c(-c3ccc(C(F)(F)F)cc3)c2cc1OC	7%	1%	4	1%	-3%	?	-3	-1%	16µM*
O=C(CC1C(=O)N(Cc2ccccn2)c2nc3ccccc3n21)Nc1ccccc1 (stereo unspecified)	·	·	7	·	·	·	·	·	·
Cc1ccc(-c2n[nH]c3c2C(c2ccccc2)N(c2ccc(C(=O)O)cc2)C3=O)cc1 (stereo unspecified)	-6%	0%	-8	1%	-6%	52µM*	-2	-23%	28µM*
Cn1c(-c2ccccc2)cc2ccccc21	-2%	-12%	-3	4%	i	7%	·	·	·
CCCS/C(N)=N/N=C/c1cc(C)ccc1O	-16%	?	7	?	-24%[57.5 µM]	13%	·	·	·
O=C(O)c1ccc(Cl)c(S(=O)(=O)N(Cc2ccccc2)c2ccccc2Cl)c1	?	?	-3	-7%	-3%	29µM*	8	-4%	32µM*
CC(N(C)c1ccccc1)=[N+](C)c1ccccc1	·	·	3	·	·	·	·	·	·
Cc1cc(NC(=O)CCC(=O)N(c2ccccc2)C(C(=O)NC2CCCC2)c2ccc(F)cc2)no1 (stereo unspecified)	?	-11%	-13	10%	i	?	-6	-4%	?
CCOC(=O)c1cc(-c2ccc(F)cc2)n(CCC(=O)NCc2ccccc2OC)c1C	7%	?	-5	·	i	0%	·	·	·
COc1cc(OC)c(C2=CCN(C(=O)c3ccccc3OCc3noc(C)n3)CC2)c(OC)c1	·	·	17	·	·	·	·	·	·
CCn1c(CSc2nccn2C)nc2cc(C(=O)O)ccc21	-3%	-3%	7	-1%	-3%[57.5 µM]	9%	·	·	·
O=C1c2[nH]nc(-c3ccccc3O)c2C(c2cccc(Cl)c2)N1Cc1cccnc1 (stereo unspecified)	-29%	-8%	-1	·	-28%	?	2	2%	28µM*
O=c1cc(N2CCCCC2)c(-c2ccccc2)nn1Cc1ccc(Cl)cc1	-2%	-30%	-7	-5%	-5%[57.5 µM]	-4%	·	·	·
COc1ccc(Nc2c3c(nc4ccc(NC(=O)/C=C/c5cc(OC)c(OC)c(OC)c5)cc24)CCCC3)cc1OC	?	?	1	·	-10%	?	-6	7%	?
CCc1nnc(NS(=O)(=O)c2ccc(NC(=S)NC(=O)/C=C/c3ccccc3)cc2)s1	14%	18%	-9	0%	-28%	-18%	·	·	·
O=C1NC[C@H](Cc2ccccc2)N(C[C@H]2CCCN2C[C@H](Cc2ccccc2)N2C[C@H](Cc3ccccc3)N(CC3CCCCC3)C(=O)C2=O)C1=O	-28%	?	1	3%	-1%	?	6	-4%	?
Cc1nn(-c2ccccc2)c(Cl)c1CN(C(=O)CCl)c1ccc(Cl)cc1	?	?	-3	-40%	i	52µM*	-2	-2%	28µM*

Screening results from PubChem.
